Screening data deposited in PubChem BioAssay by National Center for Advancing Translational Sciences (NCATS).
Most compounds without a hit are left out; they make up all but 5.8% or so of the library.
KB-V1 cytotox: qHTS assay for MDR1-selective chemotherapeutics: Primary screen using the drug-selected MDR subline cells KB-V1 | KB-V1 MDR cells viability, CellTiter-Glo, 72 h | Potency, µM (highest dose often 46.1 µM), usual class: cytotoxic | hit rate 3.4% among 400,000 | AID 1347076, 2019; further: on the % scale 0 is the no-effect control and ±100 the full control effect; nearly all actives have a fitted effect of over 60% in size
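Cells of the MDR subline KB-V1 are plated, dosed with compound at multiple concentrations, and incubated 72 h at 37 degrees C; CellTiter-Glo is then added and luminescence read after 10 min.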
SW480 rereplic: A quantitative high throughput screen for small molecules that induce DNA re-replication in SW480 colon adenocarcinoma cells | SW480 DNA re-replication, Hoechst DNA content imaging, 48 h | Potency, µM (titrated, usually from 46.1 µM), without a hit: top-dose re-replication activation, usual class: activators | hit rate 1.8% among 340,000; further: % of control where 0% means no effect; nearly all actives have a fitted effect of over 55% in size
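Compounds, transferred as 23 nL by pin tool, were incubated with cells for 48 hr; DNA content per nucleus was then quantified by Hoechst staining and fluorescence plate imaging.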
KB-3-1 cytotox: qHTS assay for MDR1-selective chemotherapeutics: Primary screen using the parental adenocarcinoma cell KB-3-1 | KB-3-1 viability, CellTiter-Glo ATP luminescence, 72 h | Potency, µM (series often up to 46.1 µM), most hits filed as cytotoxic | hit rate 1.4% among 400,000; further: on the % scale 0 is the no-effect control and ±100 the full control effect; nearly all actives have a fitted effect of over 60% in size
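Screening of KB-3-1 cells (DMEM, 10% FBS, phenol-red free) ran from lowest to highest compound concentration; after 72 h at 37 °C viability was read luminescently and curves fitted.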
ALOX12 inh: Primary qHTS assay for inhibitors of human arachidonate 12S-lipoxygenase (ALOX12): Round 2 | Polyunsaturated fatty acid lipoxygenase ALOX12 (Homo sapiens), P18054 | purified 12hLO, xylenol orange hydroperoxide absorbance | Potency, µM (titrated, usually from 108 µM), for the others: at the top dose activity change, negative = inhibition, usual class: inhibitors | hit rate 1.1% among 580,000 | AID 1671190, 2021; further: on the % scale 0 is the no-effect control and ±100 the full control effect
Target sequence (P18054 whole entry, looked up): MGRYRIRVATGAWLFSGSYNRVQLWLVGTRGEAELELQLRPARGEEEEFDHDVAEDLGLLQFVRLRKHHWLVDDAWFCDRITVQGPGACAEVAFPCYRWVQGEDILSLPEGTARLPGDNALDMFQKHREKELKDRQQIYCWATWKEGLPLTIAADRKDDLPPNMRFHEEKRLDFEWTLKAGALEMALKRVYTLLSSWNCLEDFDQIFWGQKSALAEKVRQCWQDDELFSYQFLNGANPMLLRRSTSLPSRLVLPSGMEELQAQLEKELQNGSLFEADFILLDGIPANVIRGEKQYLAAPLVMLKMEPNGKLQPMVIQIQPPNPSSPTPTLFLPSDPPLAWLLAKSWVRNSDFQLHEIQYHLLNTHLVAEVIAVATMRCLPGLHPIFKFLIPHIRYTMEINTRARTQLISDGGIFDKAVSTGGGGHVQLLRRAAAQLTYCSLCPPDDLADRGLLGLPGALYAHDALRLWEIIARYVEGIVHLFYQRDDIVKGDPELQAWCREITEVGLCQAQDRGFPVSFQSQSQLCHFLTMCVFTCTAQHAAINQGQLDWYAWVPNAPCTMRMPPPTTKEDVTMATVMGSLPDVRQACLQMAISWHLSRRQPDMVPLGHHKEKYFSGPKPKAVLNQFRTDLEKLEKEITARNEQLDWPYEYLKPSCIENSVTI
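Purified human 12hLO at 150 nM in 25 mM Hepes, 0.01% Triton X-100, pH 7.0, preincubated 15 min at room temperature with compound. Reaction started with 40 uM arachidonic acid, 30 min at room temperature. Hydroperoxide measured by Fe-xylenol orange, 573/405 nm absorbance ratio.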
PINK1 modulator: A Quantitative High throughput Screen to Identify Chemical Modulators of PINK1 Expression; PINK1 immunofluorescence, high-content cytometry, 24 h; Potency, µM (highest dose often 76.6 µM), inactives show at the highest dose activation (PINK1 increase), usual class: activators; hit rate 0.2% among 410,000; AID 624263, 2012; active means well fitted activation curve with a large enough effect; inconclusive means small, poorly fitted or top-dose-only effect; cell line not stated here; further: % of control where 0% means no effect; nearly all actives have a fitted effect of over 65% in size
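Stable cell line treated 24 h with compounds at 5 concentrations (CCCP controls), then fixed and immunostained for PINK1 plus nuclear and cell stains; PINK1 immunofluorescence quantified by laser-scanning microplate cytometry.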
MCF10A rereplic: A quantitative high throughput screen for small molecules that induce DNA re-replication in MCF 10a normal breast cells; hit rate 2.9% among 350,000; Potency, µM (series often up to 46.1 µM), without a hit: top-dose activity, positive = re-replication, usual class: activators; MCF 10A DNA re-replication, Hoechst nuclear intensity, 48 h; further: % of control where 0% means no effect; nearly all actives have a fitted effect of over 50% in size
Active calls of the source: *; i = inactive; u = inconclusive; x = no result given; [ ] = remark or other dose. Unless noted, the call rests on the fitted dose curve; in most records, active means well fitted curve in the direction sought with a large enough effect; inconclusive means small, poorly fitted or top-dose-only effect, or another doubt; inactive means no such curve, though single readings can be large; an effect the other way counts as inactive or inconclusive. Potency means the concentration at half of the fitted maximal effect.

SMILES	KB-V1 cytotox	SW480 rereplic	KB-3-1 cytotox	ALOX12 inh	PINK1 modulator	MCF10A rereplic
COc1ccc(NC(=O)c2nc3cc(C)c(C)cc3nc2N2CCOCC2)cc1	x	x	x	9%	x	x
Cc1cc(C(=O)Nc2sc3c(c2C#N)CCCC3)no1	u	12µM*	u	35µM*	u	u
Cc1nnc(NC(=O)C2c3ccccc3Oc3ccccc32)s1	i	u	u	u	-1%	13µM*
Cc1[nH]c2ccccc2c1C(=O)C(=O)N1CCN(c2cccc(Cl)c2)CC1	i	u	u	-3%	1%	21µM*
CCn1c(C)nc2cc(C(=O)N/N=C/c3cccc(OC)c3O)ccc21	u	1.6µM*	i	u	1%	u
COc1ccccc1NC(=O)CSc1nnc(Cc2cccn2C)n1CCc1ccccc1	i	3%	i	12%	-2%[38.3 µM]	-1%
COc1cc(/C=C/C(=O)NCCn2c(C)cc3ccccc32)cc(OC)c1OC	u	-5%	u	-3%	5%	-4%
CC(C)N(CCNC(=O)c1cc(C2CC2)nc2ccccc12)C(C)C	x	x	x	6%	x	x
O=C1c2cccc3c(N4CCCCC4)ccc(c23)C(=O)N1c1ccccn1	i	-1%	i	-3%	-1%	-1%
Cc1ccc2[nH]c(-c3ccccc3)cc2c1	x	x	x	-21%	x	x
CCOc1ccccc1CNC(=O)c1ccc(Sc2ccc(Cl)cc2)c(NC(C)=O)c1	18µM*	u	i	-24%	0%	20%
C/C(=N/NC(N)=S)C1=CC(C)(C)CCC1	x	x	x	6.3µM*	x	x
CCOC(=O)c1[nH]c(C)c(C(=O)Nc2cccc(Cl)c2C)c1C	6.5µM*	12µM*	5.8µM*	-3%	5%[38.3 µM]	8.2µM*
CCOC(=O)c1cc(-c2ccccc2)sc1NC(=O)C(C)OC(=O)c1cccnc1OCC (stereo unspecified)	i	2.9µM*	i	-12%	-1%	u
COc1ccc(C)cc1NC(=O)CN1C(=O)c2cccc3cccc1c23	i	u	i	0%	21%	15µM*
O=[N+]([O-])c1cccc(/C=N/OCc2c(F)cccc2Cl)c1	x	x	x	1%	x	x
COc1ccc(COc2cc(-c3cccc(OC)c3)nc3ccc(NC(=O)c4ccc(C)cc4)cc23)cc1	i	21µM*	9.2µM*	-6%	13%	5.8µM*
C/C=C/c1c(C)nc2sc(C#N)c(N)c2c1C	x	x	x	-5%	x	x
Cc1noc(C)c1COc1ccccc1C(=O)N1CCN(S(=O)(=O)c2ccccc2C#N)CC1	15µM*	-5%	i	-27%	-1%	4%
CC1CN(CCCCSc2ccc(Cl)cc2)CC(C)O1 (stereo unspecified)	i	u	i	1.8µM*	2%	23µM*
CCCCOC(=O)CSC1=C(C#N)C(c2cccnc2)C(C(=O)OCC)=C(c2ccccc2)N1 (stereo unspecified)	i	23µM*	i	-8%	19%	18µM*
O=C(Nc1nccs1)c1ccc[n+]([O-])c1	x	x	x	-54%	x	x
CCOC(=O)C(C#N)C(c1ccco1)c1ccccc1OC (stereo unspecified)	x	x	x	-39%	x	x
COc1cc(C(=O)N(C)Cc2nc3ccccc3c(=O)[nH]2)cc(Cl)c1OCC(N)=O	x	x	x	3%	x	x
COc1cc(/C=C(\C#N)c2ccccn2)ccc1OCC(=O)Nc1cccc(C(F)(F)F)c1	i	2%	i	9%	4%	u
SMILES	KB-V1 cytotox	SW480 rereplic	KB-3-1 cytotox	ALOX12 inh	PINK1 modulator	MCF10A rereplic
COc1ccc(Cl)cc1NC(=O)c1cc(=O)c2cc(C)ccc2o1	x	x	x	3%	x	x
Cc1nn(-c2ccccc2)c(C)c1/C=N/NC(=O)c1cc(-c2ccccc2)n[nH]1	u	u	0.41µM*	12%	-1%	u
C=CCOc1cccc(NC(=O)C(C)(C)C)c1	x	x	x	-2%	x	x
CCn1cc(C2=NOC(C(=O)Nc3ccccc3C(=O)OC)C2)c(C)n1 (stereo unspecified)	10µM*	-11%	i	-8%	10%	-6%
O=C(COc1ncnc2ccccc12)Nc1ccc(Oc2ccccc2)cc1	x	x	x	-4%	x	x
CC1CN(c2ccccn2)C(C)CN1C(=S)Nc1ccccc1 (stereo unspecified)	23µM*	-3%	i	u	-5%	-1%
CCC(C)(CNC(=O)c1cc(=O)c2ccccc2o1)N1CCOCC1 (stereo unspecified)	x	x	x	-26%	x	x
COc1ccc2c(C)c(CCC(=O)N3CCCCC3)c(=O)oc2c1	x	x	x	8%	x	x
COc1cc(/C=C/C(=O)c2ccc(C#N)cc2)cc(Br)c1O	x	x	x	8.9µM*	x	x
Cc1cc(C)n(Cc2ccc(C(=O)N3CCC(c4noc(-c5cccnc5)n4)C3)o2)n1 (stereo unspecified)	x	x	x	-8%	x	x
CCOC(=O)c1cnc2c(OC)cccc2c1N1CCN(c2ccccn2)CC1	8.2µM*	-6%	i	-9%	0%	u
O=C(Nc1ccn(CCCN2CCN(c3ccccc3)CC2)c(=O)n1)OCc1ccccc1	u	x	u	u	7%	x
Cc1ccccc1OCCOC(=O)c1c(-c2ccccc2)noc1C	u	9.2µM*	9.2µM*	8%	4%	u
CCOC(=O)C1CCN(c2c(-c3ccccc3)c3cc(Cl)ccc3[nH]c2=O)CC1	i	u	i	-30%	12%	10%
CCOC(=O)N1CCN(C/C(Cl)=C/c2ccccc2)CC1	i	3%	i	2.2µM*	1%	u
COc1cc2c(O)c3c(c(-c4ccc5c(c4)OCO5)c2cc1OC)C(=O)OC3	4.6µM*	23µM*	15µM*	u	4%	u
O=C(O)c1ccc2c(c1)c(C(C(=O)O)N1CCN(c3ncccn3)CC1)cn2Cc1ccccc1 (stereo unspecified)	x	x	x	-13%	x	x
CCOc1ccc2nc(NC(=O)CN3CCC(n4nnc5cc(F)ccc54)CC3)sc2c1	21µM*	-4%	u	-12%	-1%	u
